Values joined by “and” are separate entries in the source; they are usually repeats but may differ in a detail not shown here. Identical values can stand only once. Results filed as inconclusive are left out. A structure can be active in one record and inactive in another. Active and inactive are the calls of the source. How the source made its calls, unless noted: active means hit-call score of the fitted dose curve at least 0.9, where 1 is the maximum; inactive means score below 0.9.
Key:
[1] = read-out: Human Leukocyte Antigen - DR isotype (HLADR), HLA-DRA (gene 3122); assay: BSK_3C_HLADR: BioMAP Diversity Plus: 3C Assay for Human Leukocyte Antigen - DR isotype (HLADR) Biomarker Activity (AID 2283019); conditions: primary human endothelial cells (HUVEC); actives raise or lower the signal;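 further: ELISA of cell-surface HLA-DR on HUVEC 24 h after dosing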
Summary of the method: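 ELISA readout of surface HLA-DR on human umbilical vein endothelium, taken 24 h after chemical treatment. Gain- and loss-of-signal were both fitted relative to DMSO.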

[2] = read-out: Interleukin-8 (IL8), CXCL8 (gene 3576); assay: BSK_3C_IL8: BioMAP Diversity Plus: 3C Assay for Interleukin-8 (IL8) Biomarker Activity (AID 2283020); conditions: primary human endothelial cells (HUVEC); actives raise or lower the signal
Summary of the method: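 Primary human umbilical vein endothelial cells (3C system) were exposed to test chemical for 24 h, then IL-8 was quantified by ELISA. Responses were fitted bidirectionally against DMSO vehicle as baseline.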

[3] = read-out: Monokine induced gamma interferon (MIG), CXCL9 (gene 4283); assay: BSK_3C_MIG: BioMAP Diversity Plus: 3C Assay for Monokine induced gamma interferon (MIG) Biomarker Activity (AID 2283021); conditions: primary human endothelial cells (HUVEC); actives raise or lower the signal
Summary of the method: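 Primary human umbilical vein endothelial cells in the 3C system were exposed to chemical for 24 h, after which MIG was quantified by ELISA. Activity was fitted bidirectionally against DMSO as negative control and baseline.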

[4] = BSK_3C_SRB: Viability Assessment in the BioMAP Diversity Plus: 3C Assay (AID 2283023); conditions: primary human endothelial cells (HUVEC);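 further: fitted both ways against DMSO so a hit may be signal rise or drop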
Summary of the method: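 Absorbance at 560 nm of sulforhodamine B-stained (0.1%) total protein served as a cytotoxicity readout in human umbilical vein endothelial cells, 24 h after chemical treatment. Signal was fitted bidirectionally relative to DMSO.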

[5] = read-out: Matrix Metallopeptidase 1 (MMP1), MMP1 (gene 4312); assay: BSK_BE3C_MMP1: BioMAP Diversity Plus: BE3C Assay for Matrix Metallopeptidase 1 (MMP1) Biomarker Activity (AID 2283024); conditions: primary human bronchial epithelial cells; actives raise or lower the signal
Summary of the method: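 Primary human bronchial epithelial cells were dosed with test chemicals, and MMP1 levels were measured by ELISA 24 h later. Data were fitted bidirectionally against DMSO as the negative control and activity baseline.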

[6] = BSK_3C_Vis: BioMAP Diversity Plus: 3C Assay for Morphology Visualization (AID 2283025); conditions: primary human endothelial cells (HUVEC);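 further: fitted both ways so gain or loss versus DMSO counts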
Summary of the method: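 Human umbilical vein endothelial cells in the 3C system were imaged by light microscopy 24 h after chemical dosing to record cell morphology. Activity was fitted bidirectionally against DMSO as negative control and baseline; the endpoint serves as a background control.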

[7] = read-out: Pselectin, SELP (gene 6403); assay: BSK_4H_Pselectin: BioMAP Diversity Plus: 4H Assay for Pselectin Biomarker Activity (AID 2283026); conditions: primary human endothelial cells (HUVEC); actives raise or lower the signal
Summary of the method: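 Primary human umbilical vein endothelial cells were exposed to test chemical for 24 h, then cell-surface P-selectin was quantified by ELISA. Activity was fitted bidirectionally against DMSO as negative control and baseline.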

[8] = BSK_4H_SRB: Viability Assessment in the BioMAP Diversity Plus: 4H Assay (AID 2283027); conditions: primary human endothelial cells (HUVEC);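 further: cells exposed to compound for 24 h before staining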;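 on AC50: curves fitted both ways versus DMSO so AC50 may be loss or gain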
Summary of the method: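 Human umbilical vein endothelial cells, 24 h after chemical dosing; total protein measured by 0.1% sulforhodamine B staining after 10% TCA fixation, read at 560 nm. Bidirectional fitting against DMSO.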

[9] = BSK_BE3C_SRB: Viability Assessment in the BioMAP Diversity Plus: BE3C Assay (AID 2283028); conditions: primary human bronchial epithelial cells
Summary of the method: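 Cells (human bronchial epithelial, primary) are treated with chemicals, and after 24 h the parallel cultures are fixed in 10% TCA. These are then stained with 0.1% SRB and read at 560 nm. Gain or loss of signal is fitted relative to DMSO.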

[10] = read-out: Thrombomodulin, THBD (gene 7056); assay: BSK_3C_Thrombomodulin: BioMAP Diversity Plus: 3C Assay for Thrombomodulin Biomarker Activity (AID 2283029); conditions: primary human endothelial cells (HUVEC); actives raise or lower the signal
Summary of the method: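 Primary human umbilical vein endothelial cells (3C system) were exposed to chemical for 24 h, then thrombomodulin levels were measured by ELISA. Activity was fitted bidirectionally against the DMSO negative control as baseline.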

[11] = read-out: Urokinase-type plasminogen activator receptor (uPAR), PLAUR (gene 5329); assay: BSK_4H_uPAR: BioMAP Diversity Plus: 4H Assay for Urokinase-type plasminogen activator receptor (uPAR) Biomarker Activity (AID 2283030); conditions: primary human endothelial cells (HUVEC); actives raise or lower the signal
Summary of the method: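 Cell-surface uPAR ELISA signal, measured 24 h after dosing human umbilical vein endothelial cells, was analyzed with bidirectional fitting relative to DMSO. Parallel SRB staining of total protein tracked overt cytotoxicity.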

[12] = read-out: Vascular endothelial growth factor receptor 2 (Homo sapiens) (UniProt P35968); assay: BSK_4H_VEGFRII: BioMAP Diversity Plus: 4H Assay for Vascular endothelial growth factor receptor 2 (VEGFR2) Biomarker Activity (AID 2283031); conditions: primary human endothelial cells (HUVEC); actives raise or lower the signal
Summary of the method: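 ELISA read-out of VEGFRII in primary human umbilical vein endothelium, taken 24 h after chemical treatment. Responses are expressed relative to DMSO, with bidirectional fitting.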

[13] = read-out: Human Leukocyte Antigen - DR isotype (HLADR), HLA-DRA (gene 3122); assay: BSK_BE3C_HLADR: BioMAP Diversity Plus: BE3C Assay for Human Leukocyte Antigen - DR isotype (HLADR) Biomarker Activity (AID 2283032); conditions: primary human bronchial epithelial cells; actives raise or lower the signal
Summary of the method: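 Human primary bronchial epithelial cells in the BE3C system were exposed to chemicals for 24 h, after which HLA-DR levels were quantified by ELISA. Activity was fitted bidirectionally, gain or loss of signal, against DMSO as negative control and baseline.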

[14] = read-out: Vascular cell adhesion molecule 1 (VCAM1), VCAM1 (gene 7412); assay: BSK_4H_VCAM1: BioMAP Diversity Plus: 4H Assay for Vascular cell adhesion molecule 1 (VCAM1) Biomarker Activity (AID 2283033); conditions: primary human endothelial cells (HUVEC); actives raise or lower the signal;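 on outcome: cell-surface VCAM-1 protein measured by ELISA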
Summary of the method: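 Primary human umbilical vein endothelial cells were exposed to chemicals for 24 h, after which VCAM-1 was quantified by ELISA. Responses were fitted bidirectionally against DMSO as negative control and activity baseline.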

[15] = read-out: Interferon-gamma inducible Protein 10 (IP10), CXCL10 (gene 3627); assay: BSK_BE3C_IP10: BioMAP Diversity Plus: BE3C Assay for Interferon-gamma inducible Protein 10 (IP10) Biomarker Activity (AID 2283034); conditions: primary human bronchial epithelial cells; actives raise or lower the signal
Summary of the method: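 Human primary bronchial epithelial cells were exposed to chemicals for 24 hours, after which IP-10 levels were measured by ELISA. Data were fitted bidirectionally against DMSO, which served as the negative control and activity baseline.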

[16] = read-out: Monokine induced gamma interferon (MIG), CXCL9 (gene 4283); assay: BSK_BE3C_MIG: BioMAP Diversity Plus: BE3C Assay for Monokine induced gamma interferon (MIG) Biomarker Activity (AID 2283035); conditions: primary human bronchial epithelial cells; actives raise or lower the signal;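 further: MIG protein measured by ELISA in BE3C cultures after 24 h of dosing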
Summary of the method: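 Primary human bronchial epithelial cells treated for 24 h; MIG levels measured by ELISA, fitted bidirectionally versus DMSO. Parallel SRB total-protein staining assessed cytotoxicity.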

[17] = read-out: Transforming growth factor beta 1 (TGFb1), TGFB1 (gene 7040); assay: BSK_BE3C_TGFb1: BioMAP Diversity Plus: BE3C Assay for Transforming growth factor beta 1 (TGFb1) Biomarker Activity (AID 2283036); conditions: primary human bronchial epithelial cells; actives raise or lower the signal
Summary of the method: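 Human primary bronchial epithelial cells (BE3C system) were dosed with chemical and TGF-b1 levels measured by ELISA at 24 h. Activity was fitted bidirectionally relative to DMSO negative control as baseline.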

[18] = read-out: Plasminogen activator inhibitor-1 (PAI1), SERPINE1 (gene 5054); assay: BSK_BE3C_PAI1: BioMAP Diversity Plus: BE3C Assay for Plasminogen activator inhibitor-1 (PAI1) Biomarker Activity (AID 2283037); conditions: primary human bronchial epithelial cells; actives raise or lower the signal
Summary of the method: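 Human primary bronchial epithelial cells were exposed to chemical for 24 h, then PAI-1 was quantified by ELISA. Activity was fitted bidirectionally relative to the DMSO negative control baseline.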

[19] = read-out: urokinase plasminogen activator (uPA), PLAU (gene 5328); assay: BSK_BE3C_uPA: BioMAP Diversity Plus: BE3C Assay for urokinase plasminogen activator (uPA) Biomarker Activity (AID 2283038); conditions: primary human bronchial epithelial cells; actives raise or lower the signal;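 further: uPA protein level quantified by ELISA in cell cultures; uPA read one day after compound addition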
Summary of the method: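 Bronchial epithelial cells (human, primary); chemical 24 h; uPA by ELISA; bidirectional fit vs DMSO. SRB (0.1%, after 10% TCA fixation, 560 nm) in parallel cultures for cytotoxicity.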

[20] = molecular target: human Vitamin D Receptor (VDR), VDR (gene 7421) (UniProt P11473); assay: ATG_VDR_TRANS: Attagene TRANS-FACTORIAL HepG2 Assay for human Vitamin D Receptor (VDR) (AID 2283022; active means hit-call score of the fitted dose curve at least 0.9, where 1 is the maximum)
human Vitamin D Receptor (VDR), VDR (gene 7421), sequence (P11473 whole entry, looked up, the tested form may be a part): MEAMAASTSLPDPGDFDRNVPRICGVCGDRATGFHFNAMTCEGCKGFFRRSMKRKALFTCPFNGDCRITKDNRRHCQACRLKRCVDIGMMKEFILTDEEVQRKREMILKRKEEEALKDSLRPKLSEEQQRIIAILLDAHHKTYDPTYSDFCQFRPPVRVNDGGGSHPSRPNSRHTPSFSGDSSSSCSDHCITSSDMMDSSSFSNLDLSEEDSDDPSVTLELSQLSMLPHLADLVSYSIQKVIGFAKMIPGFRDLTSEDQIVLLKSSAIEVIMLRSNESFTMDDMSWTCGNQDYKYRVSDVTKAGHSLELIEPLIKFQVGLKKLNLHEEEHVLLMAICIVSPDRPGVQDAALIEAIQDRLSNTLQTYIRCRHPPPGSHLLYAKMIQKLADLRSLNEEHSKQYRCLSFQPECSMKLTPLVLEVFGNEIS
Summary of the method: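 Steps: transfect HepG2 with GAL4-UAS-driven reporter constructs; dose compounds 24 h; isolate RNA, reverse-transcribe, PCR-amplify with 6-FAM-labelled primer extension and HpaI digestion; quantify fragments by capillary electrophoresis relative to DMSO.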

CCOP(=S)(Oc1ccc([N+](=O)[O-])cc1)c1ccccc1 (stereo not drawn)
outcome [1]: inactive | outcome [2]: inactive | outcome [3]: inactive | outcome [4]: inactive | outcome [5]: inactive | outcome [6]: inactive | outcome [7]: inactive | outcome [8]: inactive | outcome [9]: inactive | outcome [10]: inactive | outcome [11]: inactive | outcome [12]: inactive | outcome [13]: inactive | AC50 [14]: 8.86 µM (active) | outcome [15]: inactive | outcome [16]: inactive | outcome [17]: inactive | outcome [18]: inactive | outcome [19]: inactive

CCC1(c2ccccc2)C(=O)N=C(O)NC1=O (stereo not drawn)
outcome [1]: inactive | outcome [2]: inactive | outcome [3]: inactive | outcome [20]: inactive | outcome [5]: inactive | outcome [6]: inactive | outcome [7]: inactive | outcome [9]: inactive | outcome [10]: inactive | outcome [11]: inactive | outcome [12]: inactive | outcome [13]: inactive | outcome [14]: inactive | outcome [15]: inactive | outcome [16]: inactive | outcome [17]: inactive | outcome [18]: inactive | outcome [19]: inactive

CC(O)C(F)(F)C(F)(F)F (stereo not drawn)
outcome [1]: inactive | outcome [2]: inactive | outcome [3]: inactive | outcome [20]: inactive | outcome [4]: inactive | outcome [5]: inactive | outcome [7]: inactive | outcome [9]: inactive | outcome [10]: inactive | outcome [11]: inactive | outcome [12]: inactive | outcome [13]: inactive | outcome [14]: inactive | outcome [15]: inactive | outcome [16]: inactive | outcome [18]: inactive | outcome [19]: inactive

O=C(O)C(F)(OC(F)(F)C(F)(F)C(F)(F)F)C(F)(F)F (stereo not drawn)
outcome [1]: inactive | AC50 [2]: 5.95 µM (active) | outcome [2]: inactive | outcome [3]: inactive | AC50 [5]: 10.7 µM (active) | outcome [5]: inactive | outcome [7]: inactive | outcome [9]: inactive | outcome [10]: inactive | outcome [11]: inactive | outcome [12]: inactive | outcome [13]: inactive | outcome [14]: inactive | outcome [15]: inactive | outcome [16]: inactive | AC50 [18]: 220 nM (active) | outcome [18]: inactive | outcome [19]: inactive

Nc1ccc([N+](=O)[O-])cc1Cl
outcome [1]: inactive | outcome [2]: inactive | outcome [3]: inactive | outcome [20]: inactive | outcome [5]: inactive | outcome [6]: inactive | outcome [7]: inactive | outcome [8]: inactive | outcome [9]: inactive | outcome [10]: inactive | outcome [11]: inactive | outcome [12]: inactive | outcome [13]: inactive | outcome [14]: inactive | outcome [15]: inactive | outcome [16]: inactive | outcome [17]: inactive | outcome [18]: inactive | outcome [19]: inactive

OCC(F)(F)OC(F)(F)C(F)(F)OC(F)(F)C(F)(F)OC(F)(F)CO
outcome [1]: inactive | outcome [2]: inactive | outcome [3]: inactive | outcome [20]: inactive | AC50 [5]: 39.8 µM (active) | outcome [5]: inactive | outcome [7]: inactive | AC50 [8]: 30 µM (active) | outcome [8]: inactive | outcome [9]: inactive | outcome [10]: inactive | outcome [11]: inactive | outcome [12]: inactive | AC50 [13]: 45.5 µM (active) and 30 µM (active) | outcome [14]: inactive | AC50 [15]: 44.9 µM (active) and 35.8 µM (active) | outcome [16]: inactive | outcome [18]: inactive | outcome [19]: inactive

NC(=O)C(F)(F)C(F)(F)F
outcome [1]: inactive | outcome [2]: inactive | outcome [3]: inactive | outcome [20]: inactive | outcome [4]: inactive | outcome [5]: inactive | outcome [7]: inactive | outcome [8]: inactive | outcome [9]: inactive | outcome [10]: inactive | outcome [11]: inactive | outcome [12]: inactive | outcome [13]: inactive | outcome [14]: inactive | outcome [15]: inactive | outcome [16]: inactive | outcome [18]: inactive | outcome [19]: inactive
